Test [1] has as its system Human papillomavirus type 1a protein E7 (residues 44-93). Nature of the test: small molecules binding HPV E7 44-93 – biochemical, small-molecule microarray, residues 44-93, 635 nm fluorescence, primary screen (AID 1108).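 Further: E7 fragment applied at 1 µg/mL in TBST for 1 h at 4 C; score combines spot fluorescence with its signal to noise ratio.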 Particulars: fluorescence 635 nm, higher = more signal.
Test [2] in a line: hepatitis C replication reporter changes, two-sided – Huh7 cells, luciferase reporter, HCV replication inhibitor project, primary screen (AID 1109).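 Further: huh7 hepatoma cells harbouring a luciferase neomycin HCV replicon reporter; luciferase luminescence as measure of HCV replicon replication; test concentration not given here.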 Particulars: Huh7 HCV replicon luciferase reporter, 48 h; higher = more signal. On the technique in general: Reporter assays use an easily measured gene product as a stand-in for the process of interest.
Test [3] concerns the target Left-right determination factor 2 (Homo sapiens) (UniProt O00292). Nature of the test: small molecules binding LEFTY2 protein – biochemical, small-molecule microarray, 635 nm fluorescence scan, primary screen (AID 1110). Particulars: higher = more signal.
For test [4], the target named is Calmodulin-1 (Homo sapiens) (UniProt P0DP23). Nature of the test: small molecules binding calmodulin-1 with EGTA – biochemical, small-molecule microarray, Cy5-labelled CALM1, profiling panel (AID 1111).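 Further: labelled calmodulin applied in Tris saline Tween buffer holding calcium plus EGTA and DTT.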 Particulars: Cy5-CALM1 binding fluorescence, higher = more signal.
Test [5] has the same target. Nature of the test: small molecules binding Ca-loaded calmodulin-1 – biochemical, small-molecule microarray, Cy5-labelled CALM1, plus calcium, artefact control for SMM control-protein annotation, profiling panel (AID 1112).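 Further: score merges spot fluorescence with signal to noise from triplicate slides.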 The following applies: Cy5-CALM1 binding fluorescence, higher = more signal.
Test [6] is described as follows: probe aWnt5a binding to arrayed compounds – biochemical, biotinylated probe, 635/667 nm fluorescence, primary screen (AID 1113).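 Further: score merges 667 nm fluorescence intensity with signal-to-noise per printed feature.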 The following applies: small-molecule microarray, higher = more signal.
Test [7] can be described thus: probe aShh binding to arrayed compounds – biochemical, biotinylated probe, 635/667 nm fluorescence, primary screen (AID 1114).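 Further: probe is biotin-labelled aShh protein from a stem cell growth factor screen; measures binding of labelled protein to compounds printed on the slide; score merges feature fluorescence at 667 nm with signal-to-noise.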 Particulars: small-molecule microarray, higher = more signal.
Test [8] is described as follows: probe aNog binding to arrayed compounds – biochemical, biotinylated probe, 635/667 nm fluorescence, primary screen (AID 1115).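 Further: probe is biotinylated aNog protein used at 0.15 µg/mL for 1 h at 4 C; z-score combines 667 nm fluorescence of each spot with its signal to noise.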 The following applies: small-molecule microarray, higher = more signal.
Test [9] addresses Torsin-1A-interacting protein 1 (Homo sapiens) (UniProt Q5JTV8). Nature of the test: compound microarray binding of lysate hLAP1 – cell lysate, small-molecule microarray, COS7 lysate, 635/667 nm fluorescence, primary screen (AID 1116). The following applies: 635 nm fluorescence, higher = more signal.
Test [10] has as its target Alpha-bungarotoxin (Bungarus multicinctus) (UniProt P60615). Briefly: compounds binding labelled alpha-BTX control protein – biochemical, small-molecule microarray, Alexa647 label, 635/667 nm fluorescence, artefact control for SMM control protein annotation, profiling panel (AID 1117). The following applies: alpha-BTX-A647 binding fluorescence, higher = more signal.
For the next test, the target named is Albumin (Bos taurus) (UniProt P02769). Briefly: compounds binding labelled BSA control protein – biochemical, small-molecule microarray, Alexa647 label, 635/667 nm fluorescence, artefact control for SMM control protein annotation, profiling panel (AID 1118).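 Further: score merges 667 nm emission intensity and signal-to-noise per printed compound spot.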 Particulars: BSA-A647 binding, fluorescence 635 nm, higher = more signal.
Albumin (Bos taurus), sequence (P02769 whole entry, looked up): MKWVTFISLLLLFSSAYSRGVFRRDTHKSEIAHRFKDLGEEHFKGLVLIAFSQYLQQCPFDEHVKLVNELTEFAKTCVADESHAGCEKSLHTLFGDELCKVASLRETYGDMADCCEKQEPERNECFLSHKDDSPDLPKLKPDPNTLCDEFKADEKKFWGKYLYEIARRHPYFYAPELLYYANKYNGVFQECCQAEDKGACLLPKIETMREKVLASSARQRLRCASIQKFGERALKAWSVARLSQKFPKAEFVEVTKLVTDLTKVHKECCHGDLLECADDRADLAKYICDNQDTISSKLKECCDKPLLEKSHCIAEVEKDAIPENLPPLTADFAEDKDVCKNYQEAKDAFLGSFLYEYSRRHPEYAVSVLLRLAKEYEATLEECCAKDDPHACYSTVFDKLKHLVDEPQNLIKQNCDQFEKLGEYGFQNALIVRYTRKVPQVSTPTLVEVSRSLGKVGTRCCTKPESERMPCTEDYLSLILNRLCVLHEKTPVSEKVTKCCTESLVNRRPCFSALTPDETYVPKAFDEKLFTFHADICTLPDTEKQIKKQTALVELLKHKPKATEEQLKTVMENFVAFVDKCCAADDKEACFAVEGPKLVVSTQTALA
Test [11] can be described thus: probe aXIP binding to arrayed compounds – biochemical, NeuroSMM set, 635/667 nm fluorescence, primary screen (AID 1119).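 Further: probe is the protein aXip251-270 applied at 1 µg/mL to compound-printed slides; binding of probe to printed compounds measured as 667 nm fluorescence plus signal to noise.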 The following applies: small-molecule microarray, higher = more signal, called active from +8 up or from −8 down.
Test [12] in a line: probe aNOTCH3 binding on compound microarray – biochemical, small-molecule microarray, 635/667 nm fluorescence, primary screen (AID 1120).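 Further: probe is a biotin-tagged antibody raised against NOTCH3 rather than NOTCH3 protein; score merges spot fluorescence near 667 nm with spot signal to noise.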 Particulars: higher = more signal.
A short description of test [13]: probe aNOTCH2 binding on compound microarray – biochemical, small-molecule microarray, 635/667 nm fluorescence, primary screen (AID 1121).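 Further: score merges feature fluorescence read at 667 nm with its signal to noise.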 The following applies: higher = more signal.
Test [14] addresses Carbonic anhydrase 2 (Homo sapiens) (UniProt P00918). Nature of the test: compounds binding carbonic anhydrase 2 – biochemical, small-molecule microarray, Alexa647-labelled CAII, profiling panel (AID 1122). Particulars: CAII-A647 binding fluorescence, higher = more signal.
Test [15] can be described thus: COS7 lysate on small-molecule microarray, probe aHis, 635 nm (AID 1123).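 Further: z-score combines 667nm fluorescence intensity with signal-to-noise per printed compound spot.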 Particulars: COS7 cell lysate, fluorescence, higher = more signal.
A short description of test [16]: probe aLAP1 signal on lysate-treated microarray – cell lysate, small-molecule microarray, COS7 lysate, primary screen (AID 1124).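 Further: lysate comes from COS7 cells expressing LAP1 and is applied at 0.3 µg/mL; score merges spot fluorescence near 667 nm with signal-to-noise over triplicate slides.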 Particulars: probe aLAP1, fluorescence, higher = more signal.
The next test relates to Sam68 (KHDRBS1). Briefly: compounds binding KHDRBS1 protein – biochemical, small-molecule microarray, 635 nm fluorescence, primary screen (AID 1125).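 Further: score merges 667 nm channel intensity with signal to noise over triplicate slides.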 Particulars: higher = more signal.
Test [17] concerns Chordin-like protein 2 (CHRDL2). Nature of the test: compounds binding chordin-like 2 – biochemical, small-molecule microarray, 635 nm fluorescence, primary screen (AID 1126).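 Further: printed compound slides probed with Chrdl2 protein at 4 µg/mL for 1 h at 4 C; score merges 667 nm emission intensity with signal to noise over three replicate slides.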 Particulars: fluorescence 635 nm, higher = more signal.
Test [18] addresses Concanavalin-A (Canavalia ensiformis) (UniProt P02866). Nature of the test: compounds binding concanavalin A lectin – biochemical, small-molecule microarray, Alexa647 label, 635 nm, artefact control for SMM control protein annotation, primary screen (AID 1127).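 Further: z combines 667 nm emission intensity with signal-to-noise across three replicate slides.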 The following applies: ConA-A647 binding fluorescence, higher = more signal.

Each structure is given as a SMILES string. Calls of active or inactive are those of the source.

Concanavalin-A (Canavalia ensiformis), sequence (P02866 whole entry, looked up): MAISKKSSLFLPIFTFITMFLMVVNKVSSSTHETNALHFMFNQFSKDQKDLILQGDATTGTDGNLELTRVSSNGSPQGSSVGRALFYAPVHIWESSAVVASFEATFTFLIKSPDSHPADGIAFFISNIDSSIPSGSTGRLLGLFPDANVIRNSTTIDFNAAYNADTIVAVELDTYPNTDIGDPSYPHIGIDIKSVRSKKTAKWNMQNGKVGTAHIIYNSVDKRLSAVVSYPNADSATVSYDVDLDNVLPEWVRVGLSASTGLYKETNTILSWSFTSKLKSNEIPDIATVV
Torsin-1A-interacting protein 1 (Homo sapiens), sequence (Q5JTV8 whole entry, looked up): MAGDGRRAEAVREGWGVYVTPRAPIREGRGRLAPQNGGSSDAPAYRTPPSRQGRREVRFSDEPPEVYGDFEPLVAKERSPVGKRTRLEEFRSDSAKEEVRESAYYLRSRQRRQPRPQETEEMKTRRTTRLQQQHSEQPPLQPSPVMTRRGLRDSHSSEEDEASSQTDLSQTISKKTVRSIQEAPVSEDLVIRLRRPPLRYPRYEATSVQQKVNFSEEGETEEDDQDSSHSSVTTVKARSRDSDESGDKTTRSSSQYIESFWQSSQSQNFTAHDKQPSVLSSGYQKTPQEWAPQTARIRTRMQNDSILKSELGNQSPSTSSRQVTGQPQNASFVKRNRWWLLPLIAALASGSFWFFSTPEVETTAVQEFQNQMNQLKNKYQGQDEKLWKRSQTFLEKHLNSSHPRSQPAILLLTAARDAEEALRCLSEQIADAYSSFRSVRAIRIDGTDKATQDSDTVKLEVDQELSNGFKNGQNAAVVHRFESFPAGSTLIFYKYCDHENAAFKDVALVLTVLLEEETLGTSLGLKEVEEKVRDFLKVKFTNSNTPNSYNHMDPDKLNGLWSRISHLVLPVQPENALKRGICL
Left-right determination factor 2 (Homo sapiens), sequence (O00292 whole entry, looked up): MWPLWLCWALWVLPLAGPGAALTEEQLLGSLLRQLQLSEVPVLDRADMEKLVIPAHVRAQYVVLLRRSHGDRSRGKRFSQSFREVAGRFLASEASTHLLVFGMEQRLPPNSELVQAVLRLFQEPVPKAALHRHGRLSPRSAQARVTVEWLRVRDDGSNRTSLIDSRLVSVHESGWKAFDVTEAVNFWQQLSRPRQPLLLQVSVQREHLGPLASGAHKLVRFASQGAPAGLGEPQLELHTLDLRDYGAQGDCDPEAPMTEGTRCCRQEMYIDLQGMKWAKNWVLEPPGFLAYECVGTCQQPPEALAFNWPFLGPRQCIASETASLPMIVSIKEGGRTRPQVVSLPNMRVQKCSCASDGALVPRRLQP
Alpha-bungarotoxin (Bungarus multicinctus), sequence (P60615 whole entry, looked up): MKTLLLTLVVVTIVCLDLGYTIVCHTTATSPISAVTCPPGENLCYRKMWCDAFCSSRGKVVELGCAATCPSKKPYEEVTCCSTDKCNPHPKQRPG

As to `COc1ccc([Si](C)(C)[C@H]2[C@H](CC(=O)N(CCO)Cc3ccccc3)O[C@@]3(C(=O)N(Cc4cccc(N5CCC5=O)c4)c4ccccc43)[C@@H]2C)cc1`, the composite z-score in test [1] was 0.784; in test [3], 0.829; in test [4] it was 0.64; in [5] it was -0.173; in test [6], -0.1; in [7], -0.0793. Besides, the composite z-score in [8] is -0.0311; in test [9], 0.059; in test [10] it was 1.03; with Albumin (Bos taurus) it was 0.378; in test [12], -0.0802; in test [13], -0.154. Further, the composite z-score turned out to be 0.454 in test [14]; 1.12 in test [15]; 0.782 in test [16]; 1.01 in the test on Sam68 (KHDRBS1); 1.1 in test [17]; 1.11 in test [18]. The z-score in test [2] is -3.85. Further, the composite Z-score in [11] was 4.59 (inactive).

Turning to `C=CCOC(=O)[C@@H]1[C@H]2C(=O)O[C@H](c3ccccc3)[C@H](c3ccccc3)N2[C@H](c2ccc(OCCOC(=O)[C@@H]3C[C@@H]4C(=O)NCC(=O)N4[C@@H]3c3cccc(OCCO)c3)cc2)[C@@]12C(=O)Nc1ccc(I)cc12`, the composite z-score in [1] was 1.43; in [3], 0.949; in [4] it was 0.689; in test [5] it was -0.0508; in test [6], -0.0735; in test [7], -0.043. Further, the composite z-score in [8] is 1.07; in test [9], -1.86; in test [10], 1.75; with Albumin (Bos taurus), -0.991; in [12], -0.0835; in test [13], -0.0242. Moreover, the composite z-score was determined as 0.501 in [14]; 1.59 in test [15]; 0.875 in [16]; 1.3 in the test with Sam68 (KHDRBS1); 0.926 in [17]; 0.964 in test [18]. In test [2], this compound gave a z-score of -1.54. Besides, the composite Z-score in [11] was -0.0135 (inactive).

Turning to `COC(=O)[C@@]1(Cc2ccccc2)N=C(c2ccc(OCCCO)cc2)O[C@H]1c1ccccc1N=[N+]=[N-]`, the composite z-score is 1.33 in test [1]; 0.241 in [3]; -0.203 in test [4]; -1.07 in [5]; -0.0405 in test [6]; 0.297 in test [7]. For the same compound, the composite z-score was 0.781 in [8]; 2.83 in test [9]; 0.778 in test [10]; -0.541 with Albumin (Bos taurus); 0.104 in test [12]; 0.114 in test [13]. For the same compound, the composite z-score amounted to 0.111 in test [14]; 1.37 in test [15]; 0.863 in test [16]; 1.06 in the test on Sam68 (KHDRBS1); 0.968 in [17]; 0.649 in test [18]. This compound also registered a z-score in test [2] of -0.749. In test [11], the composite Z-score is 2.98 (inactive).

Turning to `O=C(NCc1ccccc1)[C@]1(CCS(=O)(=O)c2ccccc2)N=C(c2ccc(OCCCO)cc2)O[C@@H]1c1ccccc1`, the composite z-score was found to be 1.15 in [1]; 0.554 in test [3]; 1.53 in test [4]; 0.206 in [5]; 0.0579 in test [6]; 0.182 in [7]. For the same compound, the composite z-score is 0.0539 in [8]; 0.51 in test [9]; 0.452 in [10]; 0.714 in the test with Albumin (Bos taurus); 0.296 in [12]; -0.048 in [13]. The composite z-score in test [14] is 0.555; in [15], 0.751; in test [16], 0.379; with Sam68 (KHDRBS1), 1.31; in [17], 0.205; in [18], 1.08. In test [2], the z-score is -2.05. For the same compound, the composite Z-score in [11] was 0.235 (inactive).

With `O=C(O)[C@H]1C[C@H]2C(=O)NCC(=O)N2[C@H]1c1ccc(O)cc1`, the composite z-score in test [1] was -0.008; in test [3] it was 0.205; in [4] it was -0.559; in test [5] it was -0.0282; in test [6] it was -0.147; in test [7] it was -0.214. Further, the composite z-score in test [8] is -0.312; in test [9], 0.519; in test [10], 2.03; with Albumin (Bos taurus) it was 0.346; in test [12] it was 0.791; in [13], -0.0761. The composite z-score in test [14] was 0.688; in [15], 0.921; in test [16], 0.0741; with Sam68 (KHDRBS1), 0.0505; in [17] it was 1.26; in test [18] it was 0.482. The same compound registered a z-score in test [2] of 1.81. Besides, in test [11], the composite Z-score was 0.289 (inactive).

Source of the values: PubChem BioAssay.
